Only some compounds are listed: those with a hit (about 7.4% of all), similar ones and a draw of the others.
SMN2 splice up: qHTS Assay for Enhancers of SMN2 Splice Variant Expression. HEK293 SMN2-luciferase splicing reporter, luminescence, 30-36 h. Potency, µM (top dose mostly 46.1 µM), for inactives: at the highest dose activity change, positive = activation, actives largely listed as activators. 210,000 tested, 2.8% active; note: % of control where 0% means no effect; nearly all actives have a fitted effect of over 55% in size
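qHTS luciferase splicing reporter: luminescence rises when SMN2 exon 7 is included in transfected HEK293 cells. Compound exposure lasted 30-36 h at 37C, with 4.5 mM final sodium butyrate as control, followed by a ONE-Glo read.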
NPC1 promoter act: qHTS Assay for NPC1 Promoter Activators. Huh7 NPC1 promoter luciferase reporter, 24 h. Potency, µM (top dose mostly 9.22 µM), without a hit: at the highest dose activation, usual class: activators. 320,000 tested, 2.4% active; note: % of control where 0% means no effect; nearly all actives have a fitted effect of over 60% in size
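Quantitative HTS used a cell-based reporter: Huh7 cells stably bearing the NPC1 promoter upstream of luciferase were treated with compounds for 24 h, and promoter activation was read as luminescence.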
Luc counter: Counterscreen for Luciferase (Kinase-Glo TM) Inhibition; 200,000 tested, 0.28% active; Kinase-Glo luciferase, ATP luminescence, 8 min; Potency, µM (top dose mostly 38.3 µM), inactives show at the top dose activity change, negative = inhibition, hits mostly inhibitors; AID 1379, 2008; Luciferin 4-monooxygenase (Photuris pensylvanica), Q27757; note: % is set by controls: 0 for no effect and ±100 for the full control effect; nearly all actives have a fitted effect of over 60% in size
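Inhibition of Kinase-Glo luciferase light generation was assessed at 10 uM ATP in pH 7.2 imidazole buffer, with luminescence measured after eight minutes at ambient temperature.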
FLuc counter: qHTS profiling assay for firefly luciferase inhibitor/activator using purifed enzyme and Km concentrations of substrates (counterscreen for miR-21 project) | Luciferin 4-monooxygenase (Photinus pyralis), P08659 | purified FLuc, Km substrates, luminescence inhibition | Potency, µM (series often up to 57.5 µM), without a hit: at the highest dose activity change, negative = inhibition, actives largely listed as inhibitors | 360,000 tested, 6.9% active | AID 588342, 2011;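 note: plate controls were vehicle for no effect and reference inhibitor for full effect; nearly all actives have a fitted effect of over 55% in size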
Target sequence (P08659 whole entry, looked up): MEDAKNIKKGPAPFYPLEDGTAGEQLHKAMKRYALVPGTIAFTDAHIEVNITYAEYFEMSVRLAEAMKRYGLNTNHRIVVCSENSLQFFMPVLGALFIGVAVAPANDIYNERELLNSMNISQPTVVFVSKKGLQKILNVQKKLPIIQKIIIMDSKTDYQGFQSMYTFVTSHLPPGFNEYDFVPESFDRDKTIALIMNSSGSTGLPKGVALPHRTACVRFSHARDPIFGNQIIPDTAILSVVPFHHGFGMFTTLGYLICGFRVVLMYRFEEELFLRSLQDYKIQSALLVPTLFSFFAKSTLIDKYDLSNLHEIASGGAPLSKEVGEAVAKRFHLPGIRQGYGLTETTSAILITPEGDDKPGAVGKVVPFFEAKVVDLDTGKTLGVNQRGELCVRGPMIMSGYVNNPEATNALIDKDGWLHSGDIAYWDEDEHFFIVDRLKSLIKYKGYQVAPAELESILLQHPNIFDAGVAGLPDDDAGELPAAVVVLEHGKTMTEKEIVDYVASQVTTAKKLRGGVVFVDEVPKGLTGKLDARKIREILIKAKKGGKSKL
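Purified P. pyralis luciferase (10nM final) with 10uM D-luciferin and 10uM ATP (Km levels) in 50mM Tris acetate pH 7.5, 10mM Mg acetate, 0.01% Tween-20, 0.05% BSA; qHTS 6-point titration, ~60 µM downward; luminescence read.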
ELG1 genotoxic: qHTS screen for small molecules that induce genotoxicity in human embryonic kidney (HEK293T) cells expressing luciferase-tagged ELG1; Potency, µM (highest dose often 46 µM), without a hit: top-dose activity change, positive = activation, actives largely listed as activators; 330,000 tested, 1.3% active; AID 504466, 2011; HEK293T ELG1-luciferase reporter, luminescence, 16 h; note: % of control where 0% means no effect; nearly all actives have a fitted effect of over 60% in size
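Quantitative HTS format in 1536-well plates. HEK293T ELG1-luciferase reporter cells receive test compound and are incubated 16 hr at 37 °C, 5% CO2; ONE-Glo added, 30 min room temperature, then luminescence read.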
Rab9 promoter act: qHTS Assay for Rab9 Promoter Activators | Huh7 Rab9 promoter-luciferase reporter, luminescence, 24 h | Potency, µM (highest dose often 9.22 µM), for inactives: at the top dose activation, negative = inhibition, hits mostly activators | 320,000 tested, 2.8% active | AID 485297, 2010; note: % of control where 0% means no effect; nearly all actives have a fitted effect of over 60% in size
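Quantitative HTS format; Huh7 Rab9-luciferase reporter cells (1500/well) receive compound 2 h post-plating, incubate 24 h at 37 °C, then get luciferase reagent for 10 min before luminescence reading.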
The depositor's hits bear a star; ? = inconclusive; . = no result shown; [ ] = dose if it differs, or a comment. Calls come from the whole dose curve; as a rule, active = well fitted curve in the direction sought with a large enough effect; inconclusive = small, poorly fitted or top-dose-only effect, or another doubt; inactive = no such curve, though single readings can be large; an effect the other way counts as inactive or inconclusive. Potency is the fitted concentration of half-maximal effect.

SMILES	SMN2 splice up	NPC1 promoter act	Luc counter	FLuc counter	ELG1 genotoxic	Rab9 promoter act
CC1(C)CC(=O)c2c(O)cc(OCC(=O)N3CCN(c4ccccc4)CC3)cc2O1	.	0%	.	15µM*	-6%	0%
COc1ccc2nc3sc(C(=O)NCCCN4CCc5ccccc5C4)cc3cc2c1	1%	0%	-4%	19µM*	3%	10%
COC(=O)c1ccc(-c2noc(CN(C)CC3CCCCO3)n2)cc1 (stereo unspecified)	10µM*	7%	2%	-4%	5%	29%
CCn1cc2nc(SCc3cccc(C(F)(F)F)c3)n(Cc3ccc(Cl)cc3)c(=O)c2n1	.	.	.	2%	.	.
Cc1cc(OC(C)C(=O)Nc2c(C(=O)c3ccc(F)cc3)oc3ccccc23)ccc1Cl (stereo unspecified)	-3%	.	.	-1%	.	.
COc1ccc(C(=O)NCC(=O)OCC(=O)c2ccc3c(c2)OCCO3)cc1	-8%	3%	2%	-18%	3%	0%
O=C(N/N=C/c1ccc(N2CCOCC2)cc1)c1ccccn1	.	2.5µM*	.	6.7µM*	?	2.2µM*
O=C(Nc1cc2c(cc1C(=O)c1ccc(Br)cc1)OCCO2)c1ccc(Cl)cc1	10%	.	.	-2%	.	.
C(=N\NCc1ccccc1)/c1ccc2nccnc2c1	.	3.5µM*	.	12µM*	?	2.5µM*
O=C(Nc1ccccc1C(F)(F)F)N1CCC2(CC1)Oc1ccccc1C(=O)N2Cc1ccccc1F	-2%	.	.	-11%	.	.
Cc1cc(OCCn2cnc3ccccc3c2=O)ccc1[N+](=O)[O-]	-19%	1%	-3%	0%	10%	3%
O=C(Nc1ncc(Cc2ccccc2)s1)c1cccs1	4.5µM*	1.3µM*	12%	1.1µM*	?	0.5µM*
COC(=O)c1cc(NC(=O)c2oc(=O)c3ccccc3c2-c2ccccc2)cc(C(=O)OC)c1	5%	.	.	0%	.	.
c1ccc(-c2ccccc2-c2nc(-c3cccnc3)no2)cc1	-6%	-5%	2%	1%[2.3 µM]	-2%	-2%
O=C(c1cc(C(F)(F)F)cc(C(F)(F)F)c1)N1CCC[C@@]2(CCN(Cc3ccncc3)C2)C1	-3%	.	-2%	.	.	.
Cc1cc(/C=N\NC(=O)COc2cccc3cccnc23)c(C)n1-c1ccc(Br)cc1	-45%	-4%	1%	4.8µM*	-2%	0%
CCOC(=O)Cc1c(C)nc2c(-c3ccccc3)cnn2c1C	17%	14%	0%	?	14%	28%
CC1CCC/C(=C(\C#N)c2nc(-c3cc4ccccc4oc3=O)cs2)C1 (stereo unspecified)	-12%	2.5µM*	1%	1.7µM*	?	1.8µM*
O=C(Nc1ccc(N2CCCC2)cc1)c1cccc(F)c1	0.63µM*	0.35µM*	?	1.3µM*	0.37µM*	0.32µM*
O=C(CSc1nnnn1-c1ccccc1)c1ccco1	10%	?	1%	17µM*	?	?
CCCCCCCCC(=O)N/N=C/c1ccccn1	-2%	1%	-1%	3%	-1%	-2%
Cc1nc(NC(=O)c2ccco2)sc1-c1csc(Nc2ccc(Cl)cc2Cl)n1	-2%	-2%	-1%	?	-7%	-2%
COc1ccc(-n2nc3ccc(NC(=O)c4c(OC)cccc4OC)cc3n2)cc1	-24%	.	.	?	.	.
Fc1cccc2sc(Nc3nnc(-c4ccco4)o3)nc12	3.5µM*	4µM*	-5%	11µM*	2.6µM*	2.5µM*
Oc1ccc(C2C[C@H]3CC[C@@H]2C3)cc1O (stereo partly specified)	.	-15%	.	12µM*	?	7%
SMILES	SMN2 splice up	NPC1 promoter act	Luc counter	FLuc counter	ELG1 genotoxic	Rab9 promoter act
CNCCCCCCCCSc1nc(C(C)C)ccc1C(=O)c1cccs1	.	.	-2%	.	.	.
O=C(Cn1c(=O)sc2ccccc21)NCc1ccccn1	11µM*	22%	-1%	?	18µM*	23%
Cc1ccc(-n2[nH]c(C)c(C=NC34CN5CN(CN(C5)C3)C4)c2=O)cc1C	12%	.	-10%	-6%	.	.
COc1ccc(Cc2nc3ccccc3n2C)cc1	-15%	-2%	-1%	-10%	0%	-2%
O=C(OCc1ccccc1)c1cccc(-c2nnc(-c3ccccc3)o2)c1	?	1.6µM*	-4%	-19%	?	?
Cc1oc(-c2ccccc2)cc1C(=O)Nc1cccc(/C=C/C(=O)O)c1	3%	-1%	5%	15µM*	1%	-1%
Cc1cccc(N/N=C2/COC(C)(C)CC2=O)c1	18µM*	3.2µM*	-1%	8.5µM*	?	3.2µM*
O=C(c1ccccc1)c1coc2c1C(=O)c1ccccc1C2=O	-6%	-2%	-2%	27µM*	11%	-3%
Cc1cc(/C=N/NC(=O)c2cccc(F)c2)c(C)n1-c1ccccc1	27%	3.2µM*	-7%	1.2µM*	?	1.6µM*
COc1cc(N=Nc2ccc3ccccc3c2)ccc1O	.	3.2µM*	.	5.4µM*	12µM*	?
c1ccc(CSCc2cn3ccccc3n2)cc1	16µM*	2.8µM*	-6%	17µM*	?	1.1µM*
COc1ccccc1CNc1ccc(-c2nc(-c3ccncc3)no2)cc1[N+](=O)[O-]	.	.	.	-6%	.	.
Cc1noc(/C=C/c2ccccc2F)c1S(=O)(=O)N1CCC(C(=O)N2CCOc3ccccc32)CC1	.	.	.	1%	.	.
COC(=O)NNC(=O)c1ccccc1OC	9%	4%	-1%	-2%	0%	-3%
Cc1ccccc1OCC(=O)Nc1ccc(N2CCN(C)CC2)c(Cl)c1	.	?	.	12µM*	?	29%
COc1ccc(-c2csc(NCc3ccco3)n2)cc1C	32µM*	3.2µM*	0%	?	?	4µM*
CS(=O)(=O)Nc1cccc(-c2nccc(-n3ccnc3)n2)c1	13%	.	-1%	.	.	.
COc1ccccc1NC(=O)c1cc(=O)c2ccc(C)c(C)c2o1	-19%	.	.	-1%	.	.
Cc1onc(-c2ccccc2Cl)c1C(=O)Nc1sc2c(c1C#N)CCC2	-96%	0%	1%	9%	-9%	1%
CC(=O)OC1CCC2(C)C(=CC=C3C2CCC2(C)C3CCC2C(C)/C=C/C(C)C(C)C)C1(C)C (stereo unspecified)	2%	.	-6%	.	.	.
Cc1ccc2nc(-c3ccc(NC(=O)COC(=O)c4ccc([N+](=O)[O-])o4)cc3)sc2c1	0.71µM*	0.4µM*	1%	1.3µM*	1.3µM*	0.45µM*
COc1ccc(CCNc2ncnc3onc(C)c23)c(OC)c1	.	.	.	0%	.	.

Screening data (PubChem BioAssay)
